Source: PubChem (several laboratories)
An excerpt weighted towards active compounds, which were near 2.3% of everything screened.
Gli-Sufu block: Gli-Sufu pathway antagonism; Sufu-KO-LIGHT fibroblasts, Gli luciferase reporter luminescence; inhibition, % at 5 µM; hit rate 0.74% among 340,000; AID 588413;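 active = inhibition above about 55%, limit read from the data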;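 also: 0% = DMSO-treated cells and 100% = wells with medium but no cells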
Shn3 3UTR inh: reduces Shn3 3'UTR luciferase signal in osteoblasts. Clone20 osteoblast Shn3 3'UTR firefly luciferase, 24 h. inhibition, % at 12.5 µM. hit rate 0.52% among 360,000. AID 588674;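 active = mean inhibition of at least 75% with every replicate also reaching 75%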;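 also: 0% = median of neutral control wells and 100% = pilot-screen positive control compound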
Jurkat NFkB inh: lowers PMA/ionomycin-induced NF-kB signal in Jurkat cells; PMA/ionomycin-induced NF-kB luciferase reporter, luminescence; inhibition, % at 4 µM; hit rate 0.53% among 330,000; AID 435003; in the data active = inhibition above about 50%
697 NFkB inh: inhibitors of the PMA/ionomycin-induced NF-kB reporter in 697 B cells; 697 B-cell NF-kB luciferase reporter, 16 h; hit rate 0.33% among 330,000; AID 435022; inhibition, % at 4 µM; in the data active = inhibition above about 35%
H9c2 TAG inh: reduces triacylglycerol accumulation in H9c2 cells; inhibition, % at 12.5 µM; hit rate 0.66% among 230,000; Nile Red lipid (TAG) fluorescence; cells loaded with 200 µM oleic acid; AID 651582;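 active = pattern-corrected inhibition of lipid staining of at least 50% with the nuclear-stain viability signal not falling by more than 50%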;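 also: 0% = DMSO wells and 100% = triacsin C control wells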
aSyn 5UTR inh: MLPCN primary screen, SNCA 5' untranslated region | alpha-synuclein 5'UTR reporter, inhibitor activity | inhibition, % (tested at 7.5 µM) | hit rate 0.82% among 300,000 | AID 1813; in the data active = inhibition above about 60%;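 also: H4 neuroglioblastoma cells stably carrying SNCA 5'UTR luciferase fusion; 0% = DMSO wells and 100% = positive control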
Gli-Sufu confirm: confirmation of Gli-SUFU pathway antagonists. shares compounds with Gli-Sufu block. Sufu-KO-LIGHT cells, Gli luciferase reporter, luminescence. inhibition, % at 5 µM. hit rate 40% among 2,500. AID 602428;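 active = mean inhibition at 5 µM reaching about 45%, limit read from the data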;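 also: plate controls were DMSO-treated cells for no effect and wells lacking cells for full effect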
Gli cytotox: cytotoxicity counter-screen for Gli-SUFU antagonists; shares compounds with Gli-Sufu block; Sufu-KO-LIGHT cells cytotoxicity, ATP luminescence; cytotoxicity, % at 5 µM; hit rate 32% among 2,500; AID 651994;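 active = mean cytotoxicity at 5 µM above about 25%, limit read from the data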;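 also: cells exposed to compound overnight for roughly 16 to 18 hours; plate controls were DMSO wells with cells for no effect and medium without cells for full effect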
Wnt3a cs: Wnt3a reporter inhibition counter-screen. shares compounds with Gli-Sufu block. Wnt-LIGHT cells, Wnt3a-driven luciferase reporter, luminescence. inhibition, % at 6.25 µM. hit rate 20% among 2,500;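 active = mean inhibition above about 25%, limit read from the data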
TAG conf: confirmation of triacylglycerol accumulation inhibitors; shares compounds with H9c2 TAG inh; H9c2 lipid accumulation, Nile Red fluorescence; cells loaded with 200 µM oleic acid; inhibition, % at 12.5 µM; hit rate 71% among 990; AID 651629;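 active = mean inhibition across replicates of 40% or more; inactive = mean inhibition below 40%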;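 also: plate controls were DMSO only wells for no effect and Triacsin C treated wells for full effect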
An asterisk follows results filed as active; . = not tested or not shown.

SMILES | Gli-Sufu block | Shn3 3UTR inh | Jurkat NFkB inh | 697 NFkB inh | H9c2 TAG inh | aSyn 5UTR inh | Gli-Sufu confirm | Gli cytotox | Wnt3a cs | others
O=C(O)c1cc(N/N=C/c2ccc(N3CCOCC3)cc2)ccc1Cl | -9 | . | -10 | -59 | -4 | 19 | . | . | .
CCN(CC)c1ccc(Nc2nc(N3CCOCC3)c3ccccc3n2)cc1 | 67* | 79 | 34 | -47 | . | -28 | 62* | 31* | 8
COc1ccc(-c2cnnc(N/N=C/c3ccc(OC)c(OC)c3)n2)cc1 | 52 | -5 | -6 | -25 | . | 5 | 4 | 23 | -30
O=S(=O)(NCCc1ccccc1)c1ccc(-n2cnnn2)cc1 | 54 | 15 | 29 | 13 | . | -6 | 17 | 1 | -4
COc1ccc(CN2CCN(CCCc3ccccc3)C(CCO)C2)cc1OC (stereo not drawn) | -8 | 9 | -6 | -6 | 5 | 0 | . | . | .
O=C(/C=C/c1ccccc1Cl)Nc1cccc(S(=O)(=O)NC2=NCCCCC2)c1 | 51 | 1 | -1 | -18 | . | -82 | 12 | 10 | -151
COc1ccc(C(=O)N2CCN(S(=O)(=O)c3ccccc3)CC2)c(OC)c1 | 4 | 0 | 17 | 10 | . | 10 | . | . | .
O=S(=O)(c1ccc(Br)cc1)c1nc(-c2ccco2)oc1NCC1CCCO1 (stereo not drawn) | 62* | -6 | 14 | 29 | -7 | 19 | 21 | 15 | 6
COc1ccc(C(=O)N2CC(=O)Nc3ccc(F)cc3C2c2ccccc2)cc1 (stereo not drawn) | 67* | 8 | . | . | . | 18 | 20 | 6 | -8
c1ccc(Cc2cc(-c3ccccc3)on2)cc1 | 96* | -122 | -58 | -53 | 1 | -130 | -68 | 19 | -144
C/C(CC(=O)NCc1ccccc1)=N\NC(=O)c1cnccn1 | 50 | -1 | 7 | 13 | 2 | 5 | 19 | 2 | 10
N#CC(c1ccccc1)c1ccc2c(C(F)(F)F)cc(C(F)(F)F)nc2n1 (stereo not drawn) | 3 | 78 | 7 | -3 | 8 | 31 | . | . | .
N#C/C(=C\c1ccc(-c2ccc([N+](=O)[O-])cc2)o1)C(=O)Nc1nc(-c2cccs2)cs1 | 70* | -5 | -11 | 9 | 2 | -35 | 80* | 21 | 44*
COCc1nnc(NC(=O)c2ccc(S(=O)(=O)N3CCCc4ccccc43)cc2)o1 | -4 | 16 | 0 | 13 | . | -18 | . | . | .
CCN(c1ccccc1)S(=O)(=O)c1ccc(N2CCN(c3ccc(O)cc3)CC2)nc1 | 55* | 28 | -2 | -21 | -37 | . | 29 | 4 | -24
Cn1cnnc1SCCn1c(N2CCCCC2)nc2c1c(=O)[nH]c(=O)n2C | . | -3 | 2 | -13 | 19 | 4 | . | . | .
CCN1/C(=C/C=C/C=C/C=C/c2sc3ccccc3[n+]2CC)Sc2ccccc21 | 83* | 78 | 7 | 4 | . | -39 | 91* | 32* | 45*
COc1ccc2[nH]c(=O)c(CN(Cc3ccco3)C(=O)c3ccccc3)cc2c1 | 95* | 13 | 8 | 6 | -11 | 2 | 26 | 3 | -15
Fc1ccc(-n2nnnc2-c2cnc(-c3cccs3)nc2C(F)(F)F)cc1 | 51 | 90* | 12 | -45 | -12 | 8 | 56* | 31* | -13
O=C(c1ccc(-c2ccccc2)cc1)C1CCCN(Cc2ccncc2)C1 (stereo not drawn) | 52 | 75 | 5 | -9 | -25 | 4 | 28 | 12 | -39
Cc1ccc(C)c(-c2cc(C(=O)N/N=C/c3cccnc3)c3ccccc3n2)c1 | 52 | -3 | 14 | 13 | -7 | -19 | 19 | 7 | -40
COc1ccc(C(=O)NCC(=O)N=Nc2c(O)n(Cc3ccccc3)c3ccccc23)cc1OC | -5 | -9 | -4 | 2 | 4 | 24 | . | . | .
CC(C)(C)NC(=O)c1cccc(NC(=O)c2ccco2)c1 | -5 | -12 | -10 | 0 | -5 | -24 | . | . | .
CCc1ccc(/C=C/c2c[nH]c3ccccc23)[n+](CC)c1 | 78* | 81 | 37 | 4 | . | 10 | 83* | 32* | 46*
NC1=NC[C@@H](Cc2ccc(O)cc2)N1CCc1cccc2ccccc12 | 5 | 6 | -1 | 16 | -6 | -2 | . | . | .
SMILES | Gli-Sufu block | Shn3 3UTR inh | Jurkat NFkB inh | 697 NFkB inh | H9c2 TAG inh | aSyn 5UTR inh | Gli-Sufu confirm | Gli cytotox | Wnt3a cs | others
O=C(CCN1CCN(C/C=C/c2ccccc2)CC1)Nc1ccc(Cl)cc1 | 55 | -8 | -4 | 17 | . | 18 | 15 | 24 | -32
c1ccc2c(c1)nc(N1CCOCC1)c1ccccc12 | 6 | -9 | 2 | 8 | 2 | 6 | . | . | .
O=C1NC(c2cccc3ccccc23)Nc2ccc(Cl)cc21 (stereo not drawn) | 61* | 26 | . | . | 52* | . | 59* | 64* | -73 | TAG conf=36
Cc1ccc(NC(=O)/C=C/c2ccco2)cc1S(=O)(=O)N1CCCCCC1 | 77* | 31 | 6 | -24 | 4 | -42 | 88* | 9 | -23
Cc1cc[n+](C(C)C(=O)c2ccc(-c3ccccc3)cc2)cc1 (stereo not drawn) | 82* | 24 | 45 | 15 | -15 | 23 | 75* | 27* | -12
C=C(C)Cn1c(CN(C)Cc2ccccc2)nc2c1c(=O)n(C)c(=O)n2C | 58* | 68 | 21 | -24 | . | -6 | 25 | 38* | -8
CC1=C(C(=O)OC2CCCCC2)C(c2ccc(O)cc2)NC(=O)N1 (stereo not drawn) | 96* | 6 | 11 | 10 | . | 20 | 24 | 5 | -11
CCOc1cc(CNCCO)cc(Br)c1OCc1ccccc1Cl | 13 | 53 | 38 | -12 | . | -8 | . | . | .
CCn1c(C)nc2cc(-c3nnc(-c4c(-c5ccccc5)noc4C)o3)ccc21 | 70* | 86* | 0 | 2 | . | 19 | 77* | 17 | 18
O=C(N/N=C/c1cc(Br)ccc1O)C(=O)Nc1ccccc1OC(F)(F)C(F)F | 60* | 85* | . | . | . | 82* | 73* | 32* | 58*
O=C1CCCN1CN1CCCCC1 | 99* | -6 | -3 | -15 | -16 | -11 | 13 | 22 | -14
CC(C)(C)c1ccc(S(=O)(=O)NCC2CCCO2)cc1 (stereo not drawn) | 62* | -2 | -1 | 5 | . | 5 | 23 | 3 | -38
Cc1ccc2c(c1)[nH]c1c(N3CCN(Cc4ccccc4)CC3)ncnc12 | 68* | 72 | 28 | 11 | . | -21 | 63* | 30* | 7
O=C(CSc1n[nH]c(=O)n1-c1ccccc1)N1CCOCC1 | 53 | -2 | 1 | 4 | . | -3 | 22 | 11 | 15
